# Several values for one entry are separate records, joined by “and”; a condition that tells them apart may be missing. Equal values may be shown once. Screen size: about 5,500 compounds; about 2,000 (36%) were called active. Another 18% or so got no clear call; they are omitted. Cut-off read from the data, not from the text of the source: active = normalized growth mostly below about 0.91 (no sharp cut-off); inconclusive = no clear call, values can overlap the other calls; inactive = mostly above about 0.92. Some of the results follow.
# Test: chemical genetic growth profiling, strain panel (AID 1159580);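 note: tested at 20 µM; growth read once vehicle control cultures reached saturation at 30 °C; 1 = growth at the plate median or of vehicle wells; lower values mean less growth of the strain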
# Conditions: S. cerevisiae deletion strains, growth OD
compound,measurement,setting,value
COc1ccc(-c2cc(=O)c3c(OC(C)=O)cc(OC(C)=O)cc3o2)cc1,normalized growth,"locus YAL013W, strain DEP1, stronger effect = lower value",0.955 (inactive)
same,normalized growth,"locus YAL021C, strain ccr4, stronger effect = lower value",0.947 (inactive)
same,normalized growth,"locus YAL026C, strain drs2, stronger effect = lower value",1.01 (inactive)
same,normalized growth,"locus YAL030W, strain snc1, stronger effect = lower value",0.99 (inactive)
same,normalized growth,"locus YBL061C, strain skt5, stronger effect = lower value",0.974 (inactive)
same,normalized growth,"locus YBR009C, strain hhf1, stronger effect = lower value",0.972 (inactive)
same,normalized growth,"locus YBR021W, strain FUR4, stronger effect = lower value",0.916 (inactive)
same,normalized growth,"locus YBR023C, strain chs3, stronger effect = lower value",0.972 (inactive)
same,normalized growth,"locus YBR171W, strain sec66, stronger effect = lower value",0.996 (inactive)
same,normalized growth,"locus YBR229C, strain ROT2, stronger effect = lower value",0.982 (inactive)
same,normalized growth,"locus YBR231C, strain swc5, stronger effect = lower value",0.922 (inactive)
same,normalized growth,"locus YBR279W, strain paf1, stronger effect = lower value",0.988 (inactive)
same,normalized growth,"locus YCL011C, strain gbp2, stronger effect = lower value",0.989 (inactive)
same,normalized growth,"locus YCL016C, strain dcc1, stronger effect = lower value",0.991 (inactive)
same,normalized growth,"locus YCL029C, strain bik1, stronger effect = lower value",0.958 (inactive)
same,normalized growth,"locus YCL061C, strain MRC1, stronger effect = lower value",0.989 (inactive)
same,normalized growth,"locus YCL069W, strain vba3, stronger effect = lower value",0.983 (inactive)
same,normalized growth,"locus YCR088W, strain abp1, stronger effect = lower value",0.996 (inactive)
same,normalized growth,"locus YDL005C, strain med2, stronger effect = lower value",0.991 (inactive)
same,normalized growth,"locus YDL035C, strain GPR1, stronger effect = lower value",0.975 (inactive)
same,normalized growth,"locus YDL040C, strain nat1, stronger effect = lower value",0.986 (inactive)
same,normalized growth,"locus YDL074C, strain BRE1, stronger effect = lower value",0.861 (inactive)
same,normalized growth,"locus YDL101C, strain DUN1, stronger effect = lower value",0.958 (inactive)
same,normalized growth,"locus YDL134C, strain PPH21, stronger effect = lower value",0.956 (inactive)
same,normalized growth,"locus YDL185W, strain tfp1, stronger effect = lower value",0.93 (inactive)
same,normalized growth,"locus YDL192W, strain arf1, stronger effect = lower value",0.965 (inactive)
same,normalized growth,"locus YDR001C, strain nth1, stronger effect = lower value",0.987 (inactive)
same,normalized growth,"locus YDR069C, strain doa4, stronger effect = lower value",0.981 (inactive)
same,normalized growth,"locus YDR101C, strain arx1, stronger effect = lower value",1 (inactive)
same,normalized growth,"locus YDR137W, strain rgp1, stronger effect = lower value",0.934 (inactive)
same,normalized growth,"locus YDR150W, strain NUM1, stronger effect = lower value",0.976 (inactive)
same,normalized growth,"locus YDR159W, strain sac3, stronger effect = lower value",0.974 (inactive)
same,normalized growth,"locus YDR162C, strain NBP2, stronger effect = lower value",0.948 (inactive)
same,normalized growth,"locus YDR195W, strain ref2",1 (inactive)
same,normalized growth,"locus YDR297W, strain sur2, stronger effect = lower value",0.98 (inactive)
same,normalized growth,"locus YDR318W, strain mcm21, stronger effect = lower value",0.936 (inactive)
same,normalized growth,"locus YDR334W, strain swr1, stronger effect = lower value",0.987 (inactive)
same,normalized growth,"locus YDR335W, strain msn5, stronger effect = lower value",0.995 (inactive)
same,normalized growth,"locus YDR388W, stronger effect = lower value",0.973 (inactive)
same,normalized growth,"locus YDR392W, strain spt3, stronger effect = lower value",0.646 (active)
same,normalized growth,"locus YDR502C, strain sam2, stronger effect = lower value",0.94 (inactive)
same,normalized growth,"locus YEL003W, strain gim4, stronger effect = lower value",0.968 (inactive)
same,normalized growth,"locus YEL037C, strain rad23, stronger effect = lower value",1 (inactive)
same,normalized growth,"locus YEL061C, strain CIN8 (second series), stronger effect = lower value",0.991 (inactive)
same,normalized growth,"locus YEL061C, strain CIN8, stronger effect = lower value",0.982 (inactive)
same,normalized growth,"locus YER015W, strain faa2, stronger effect = lower value",0.97 (inactive)
same,normalized growth,"locus YER016W, strain bim1, stronger effect = lower value",0.991 (inactive)
same,normalized growth,"locus YER110C, stronger effect = lower value",0.95 (inactive)
same,normalized growth,"locus YER111C, strain swi4, stronger effect = lower value",1 (inactive)
same,normalized growth,"locus YER155C, strain BEM2 (second series), stronger effect = lower value",0.846 (active)
same,normalized growth,"locus YER155C, strain BEM2, stronger effect = lower value",0.942 (inactive)
same,normalized growth,"locus YER167W, strain BCK2, stronger effect = lower value",0.993 (inactive)
same,normalized growth,"locus YFR010W, strain ubp6, stronger effect = lower value",1 (inactive)
same,normalized growth,"locus YGL078C, strain dbp3, stronger effect = lower value",0.961 (inactive)
same,normalized growth,"locus YGL086W, strain mad1, stronger effect = lower value",0.976 (inactive)
same,normalized growth,"locus YGL167C, strain pmr1, stronger effect = lower value",0.992 (inactive)
same,normalized growth,"locus YGL173C, strain kem1, stronger effect = lower value",0.982 (inactive)
same,normalized growth,"locus YGL227W, strain vid30, stronger effect = lower value",0.98 (inactive)
same,normalized growth,"locus YGL240W, strain doc1, stronger effect = lower value",0.985 (inactive)
same,normalized growth,"locus YGL248W, strain PDE1, stronger effect = lower value",0.935 (inactive)
same,normalized growth,"locus YGL253W, strain hxk2, stronger effect = lower value",0.97 (inactive)
same,normalized growth,"locus YGR135W, strain pre9, stronger effect = lower value",0.905 (inactive)
same,normalized growth,"locus YGR252W, strain gcn5, stronger effect = lower value",0.86 (inactive)
same,normalized growth,"locus YHR013C, strain ard1, stronger effect = lower value",0.968 (inactive)
same,normalized growth,"locus YHR027C, strain rpn1, stronger effect = lower value",0.991 (inactive)
same,normalized growth,"locus YHR030C, strain SLT2, stronger effect = lower value",0.972 (inactive) and 0.893 (inactive)
same,normalized growth,"locus YHR079C, strain IRE1 (second series), stronger effect = lower value",0.972 (inactive)
same,normalized growth,"locus YHR079C, strain IRE1, stronger effect = lower value",0.864 (inactive)
same,normalized growth,"locus YHR094C, strain hxt1, stronger effect = lower value",0.97 (inactive)
same,normalized growth,"locus YHR129C, strain ARP1, stronger effect = lower value",0.938 (inactive)
same,normalized growth,"locus YHR142W, strain chs7, stronger effect = lower value",0.951 (inactive)
same,normalized growth,"locus YHR200W, strain rpn10, stronger effect = lower value",0.959 (inactive)
same,normalized growth,"locus YIL066C, strain RNR3, stronger effect = lower value",0.994 (inactive)
same,normalized growth,"locus YIL073C, strain SPO22, stronger effect = lower value",0.852 (inactive)
same,normalized growth,"locus YIL125W, strain kgd1, stronger effect = lower value",0.991 (inactive)
same,normalized growth,"locus YIR030C, strain dcg1, stronger effect = lower value",0.955 (inactive)
same,normalized growth,"locus YJL092W, strain hpr5, stronger effect = lower value",1 (inactive)
same,normalized growth,"locus YJL095W, strain BCK1 (second series), stronger effect = lower value",0.992 (inactive)
same,normalized growth,"locus YJL095W, strain BCK1, stronger effect = lower value",0.884 (inactive) and 0.878 (active)
same,normalized growth,"locus YJL115W, strain asf1, stronger effect = lower value",0.989 (inactive)
same,normalized growth,"locus YJL129C, strain trk1, stronger effect = lower value",0.937 (inactive)
same,normalized growth,"locus YJL134W, strain LCB3, stronger effect = lower value",0.979 (inactive)
same,normalized growth,"locus YJL154C, strain vps35, stronger effect = lower value",0.997 (inactive)
same,normalized growth,"locus YJL164C, strain tpk1, stronger effect = lower value",0.98 (inactive)
same,normalized growth,"locus YJL166W, strain qcr8, stronger effect = lower value",0.953 (inactive)
same,normalized growth,"locus YJL168C, strain set2, stronger effect = lower value",0.97 (inactive)
same,normalized growth,"locus YJL187C, strain SWE1 (second series), stronger effect = lower value",0.927 (inactive)
same,normalized growth,"locus YJL187C, strain SWE1, stronger effect = lower value",1.01 (inactive)
same,normalized growth,"locus YJR043C, strain POL32, stronger effect = lower value",0.974 (inactive)
